Measurements as given in the supplement of paper PMC8371130.
Structures can show the parent of a compound that is named as a salt.

System: HL-1
Assay: relative cell viability (CellTiter-Glo) vs DMSO control (% of DMSO control); higher = more viable cells
How it was run: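 One day after HL-1 mouse atrial cardiomyocytes were plated (1000 cells per well, 384-well plates) with compounds at 40, 200, 1000 or 5000 nM in 0.01% DMSO, they were transferred to a hypoxic workstation at 1% O2. After 48 h there, the cells were reoxygenated for 24 h in a normal incubator, and comparison cells stayed in normoxia throughout the same time. Cell viability was quantified with CellTiter-Glo luminescence and normalised to vehicle-treated control cells.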

[1] = oxygen condition: hypoxia 48 h (1% O2) + reoxygenation 24 h, 40 nM
[2] = oxygen condition: hypoxia 48 h (1% O2) + reoxygenation 24 h, 200 nM
[3] = oxygen condition: hypoxia 48 h (1% O2) + reoxygenation 24 h, 1000 nM
[4] = oxygen condition: hypoxia 48 h (1% O2) + reoxygenation 24 h, 5000 nM
[5] = oxygen condition: normoxia 72 h, 40 nM
[6] = oxygen condition: normoxia 72 h, 200 nM
[7] = oxygen condition: normoxia 72 h, 1000 nM
[8] = oxygen condition: normoxia 72 h, 5000 nM

| SMILES | relative cell viability [1] | relative cell viability [2] | relative cell viability [3] | relative cell viability [4] | relative cell viability [5] | relative cell viability [6] | relative cell viability [7] | relative cell viability [8] |
| --- | --- | --- | --- | --- | --- | --- | --- | --- |
| Cc1c(-c2ccc(O)cc2)n(Cc2ccc(OCCN3CCCCCC3)cc2)c2ccc(O)cc12 [Bazedoxifene HCl] | 107 | 99.8 | 101 | 84.1 | 98.6 | 97.9 | 105 | 45.6 |
| CCCNC(C)C(=O)Nc1c(C)csc1C(=O)OC (stereo not drawn) [Articaine HCl] | 105 | 103 | 57.4 | 105 | 103 | 101 | 103 | 107 |
| Clc1ccc(C(Cn2ccnc2)OCc2ccc(Sc3ccccc3)cc2)c(Cl)c1 (stereo not drawn) [Fenticonazole nitrate] | 102 | 102 | 105 | 107 | 102 | 98 | 101 | 104 |
| N[C@@H](CSCCCO)C(=O)O [Fudosteine] | 105 | 105 | 109 | 111 | 106 | 109 | 104 | 115 |
| Cc1cc(C2CCCCC2)n(O)c(=O)c1 [Ciclopirox] | 95.4 | 92.3 | 80.4 | 5.32 | 87.8 | 69.4 | 20 | 2.16 |
| [I-].[K+] [Potassium iodide] | 103 | 104 | 102 | 108 | 106 | 104 | 106 | 109 |
| CCCC(=O)Nc1ccc(OCC(O)CNC(C)C)c(C(C)=O)c1 (stereo not drawn) [Acebutolol HCl] | 102 | 108 | 107 | 114 | 104 | 107 | 106 | 116 |
| CNC(=C[N+](=O)[O-])NCCSCc1csc(CN(C)C)n1 [Nizatidine] | 108 | 104 | 106 | 95.7 | 115 | 104 | 106 | 85 |
| CC1=C(CC(=O)O)c2cc(F)ccc2/C1=C\c1ccc([S+](C)[O-])cc1 (stereo not drawn) [Sulindac] | 104 | 105 | 106 | 61.2 | 103 | 101 | 108 | 113 |
| Nc1nc2ccc(OC(F)(F)F)cc2s1 [Riluzole] | 102 | 105 | 108 | 111 | 103 | 104 | 107 | 107 |
| CC(=O)O[C@H]1CC[C@@]2(C)C(=CC[C@@H]3[C@@H]2CC[C@]2(C)C(c4cccnc4)=CC[C@@H]32)C1 [Abiraterone Acetate] | 104 | 103 | 101 | 117 | 97.2 | 99.2 | 102 | 115 |
| Cc1cnc(C(=O)NCCc2ccc(S(=O)(=O)NC(=O)NC3CCCCC3)cc2)cn1 [Glipizide] | 109 | 108 | 108 | 109 | 106 | 97.1 | 106 | 110 |
| O=C(NCCN1CCOCC1)c1ccc(Cl)cc1 [Moclobemide] | 113 | 111 | 102 | 120 | 108 | 100 | 119 | 121 |
| CN(C)C(=N)NC(=N)N [Metformin hydrochloride] | 98.4 | 104 | 105 | 109 | 105 | 96.6 | 104 | 109 |
| COc1cc2/c(=N/c3ccc(Br)cc3F)nc[nH]c2cc1OCC1CCN(C)CC1 [Vandetanib] | 110 | 115 | 115 | 102 | 113 | 112 | 116 | 102 |
| Cn1c([N+](=O)[O-])cnc1COC(N)=O [Ronidazole] | 107 | 112 | 106 | 118 | 112 | 113 | 121 | 110 |
| COCCOC(=O)C1=C(C)NC(C)=C(C(=O)OC(C)C)C1c1cccc([N+](=O)[O-])c1 (stereo not drawn) [Nimodipine] | 109 | 108 | 109 | 107 | 108 | 109 | 103 | 104 |
| CCOC(=O)[C@H](CCc1ccccc1)N[C@H]1CS[C@H](c2cccs2)CN(CC(=O)O)C1=O [Temocapril HCl] | 102 | 102 | 104 | 112 | 104 | 77.1 | 102 | 110 |
| C=C1CC[C@H](O)C/C1=C/C=C1\CCC[C@]2(C)[C@@H]([C@H](C)CCCC(C)C)CC[C@@H]12 [Vitamin D3] | 104 | 89.6 | 54.7 | 109 | 94.8 | 70.8 | 66.2 | 116 |
| CCCC(=O)OCOC(=O)C1=C(C)NC(C)=C(C(=O)OC)C1c1cccc(Cl)c1Cl (stereo not drawn) [Cleviprex] | 106 | 90.5 | 93.1 | 98 | 91.9 | 91.8 | 96.5 | 96.4 |
| C=C1/C(=C\C=C2/CCC[C@]3(C)[C@@H]([C@H](C)/C=C/[C@H](C)C(C)C)CC[C@@H]23)C[C@@H](O)C[C@@H]1O [Doxercalciferol] | 89.5 | 88 | 93.7 | 88.7 | 106 | 99 | 103 | 52.4 |
